High-throughput results: PubChem, several laboratories
Granule exo inh = blocks lytic granule exocytosis | TALL-104 LAMP-1 surface exposure, flow cytometry; cells stimulated with thapsigargin and PMA | inhibition, % at 10 µM | actives 0.66% (n = 360,000) | AID 651702;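 active = inhibition above about 55%, limit read from the data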
ABCB6 inh 2 = blocks the human ABCB6 transporter | Q9NP58 | AID 602162 | K562-ABCB6 porphyrin accumulation, flow cytometry, 1 h; stronger effect = lower value | fluorescence ratio to DMSO, % at 10 µM | actives 0.19% (n = 360,000);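 active = fluorescence ratio to DMSO below 75%, the collection mean minus 3 SD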;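 note: signal is porphyrin accumulated inside mitochondria; 100% equals median channel fluorescence of DMSO control wells; lower ratio means ABCB6 inhibition with less porphyrin fluorescence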
CaV13 ICDI inh = Disruptors of the CACNA1D IQ motif to Ca2+-dependent inactivation inhibitor domain association, primary screening, Förster resonance energy transfer in intact living …; HEK cells, CFP/YFP FRET ICDI-IQ, plate reader, 10 min; percent FRET-ratio fall versus neutral wells; inhibition, % at 12.3 µM; actives 0.098% (n = 340,000);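 active = mean replicate inhibition of at least 30% and at least 1% of replicates passing that level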;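 note: 0% = median of the neutral control wells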
VLA-4 inh = inhibition in a human VLA-4 binding assay. inhibition, % (about 7 µM as worked out from the volumes in the protocol). P13612. actives 0.2% (n = 330,000). AID 2557. VLA-4 expressing cells, ligand binding flow cytometry; in the data active = inhibition above about 50%
Exocytosis CP01 = blocks lytic granule exocytosis | actives 11% (n = 1,500) | shares compounds with Granule exo inh | TALL-104 cells, LAMP-1 externalization, flow cytometry; stimulated with PMA plus thapsigargin | inhibition, % at 10 µM; in the data active = inhibition above about 60%;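 note: 0% = stimulated vehicle wells and 100% = unstimulated wells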
The depositor's hits bear a star; x = no result shown. Compounds with a hit are over-represented: about 1.1% of the library has one in this group of screens.

SMILES	Granule exo inh	ABCB6 inh 2	CaV13 ICDI inh	VLA-4 inh	Exocytosis CP01
O=C(NCC(c1ccco1)N1CCc2ccccc2C1)C(=O)Nc1ccccc1 (stereo not given)	4	99	-2	0	x
COC(=O)c1cc2c(c3c4ccccc4n(S(=O)(=O)c4cccc(C)c4)c13)C(=O)N(C)C2	x	x	-10	x	x
O=C(c1ccccc1)c1ccc2c(c1)OCCOCCOCCOCCO2	72*	99	-1	2	-5
COc1ccc(CCN2CC(C(=O)NCCCc3ccncc3)CCC2=O)cc1 (stereo not given)	-5	88	-9	x	x
CCN(c1ccccc1)S(=O)(=O)c1ccc(C(=O)N(CCCN(C)C)c2nc3cc4c(cc3s2)OCO4)cc1	70*	102	-3	5	3
Cc1nc2ccccc2n1CC(O)Cn1c2ccccc2c2ccccc21 (stereo not given)	58*	100	-8	-1	-10
COCCNC(=O)C1(C)CCN(C(=O)c2ccc3c(c2)C(C)(C)CCC3(C)C)C1 (stereo not given)	5	97	-8	x	x
COc1ccc(C(=O)C(=O)N2CCN(C(=O)c3cc(C(F)(F)F)cc(C(F)(F)F)c3)CC2)cc1OC	x	x	-8	x	x
CC1=C(C(=O)N2CCCCCC2)CC(CC(=O)NCc2cccc3ccccc23)C(=O)N1CCC1=CCCCC1 (stereo not given)	58*	99	-14	x	-6
CCOc1ccc(Cl)cc1CNCCCSc1nc(C)cc(C)n1	87*	102	-5	13	-3
CCc1nc2ccc(C(=O)N3CCN(C(=O)c4ccco4)CC3)cn2c1N(C)C(=O)Nc1ccccc1OC	-2	103	-5	x	x
CCN1CCN(CCNC(=O)c2ccc(/C=C3/Sc4ccccc4N(Cc4ccccc4C)C3=O)cc2)CC1	66*	105	-13	x	29
CCCCCCCCOC(=O)c1cc([N+](=O)[O-])c(Sc2ncnc3nc[nH]c23)c([N+](=O)[O-])c1	-5	97	-6	x	x
COc1ccc(CC(=O)Nc2nc(-c3ccccc3)c(C(C)=O)s2)cc1OC	78*	94	-4	-1	-4
c1ccc2[nH]c(Cn3nnc4ccccc43)nc2c1	59*	85	-11	34	-5
CCOC(=O)N1CCN(C(=O)c2ccccc2N(Cc2ccccc2)S(=O)(=O)c2ccccc2)CC1	79*	99	-8	12	-3
CCOC(=O)N1CCN(C(=O)COC(=O)c2ccc(S(=O)(=O)N(CC)CC)cc2)CC1	6	99	-2	6	x
O=C(CCN1CCc2ccccc2CC1)c1ccc2c(c1)OCCO2	101*	100	-4	18	78*
Cc1cc(N2CCN(c3nc(-c4ccc([N+](=O)[O-])cc4)cs3)CC2)c2ccccc2n1	66*	99	-7	0	79*
C/C=C/C=C/C(=O)c1cc(C)c(OC(=O)CNC(=O)OC(C)(C)C)c(C)c1O	x	x	-5	x	x
CCOc1ccc(S(=O)(=O)N2CCCC(C(=O)Nc3cccc(C)c3)C2)cc1 (stereo not given)	63*	92	-4	14	-13
CC(C)NC(=O)c1cc2c(=O)n3ccccc3nc2s1	-2	79	-5	-2	x
Cc1ccc(NS(=O)(=O)c2cc(C(=O)NCc3cccnc3)ccc2C)cc1	63*	106	x	9	-14
CCOc1ccccc1/C=C/c1onc(C)c1S(=O)(=O)N1CCC(C(=O)NC)CC1	-4	99	-10	0	x
O=C(CCCc1ccccc1)Nc1cccc([N+](=O)[O-])c1	57*	96	-5	2	-13
SMILES	Granule exo inh	ABCB6 inh 2	CaV13 ICDI inh	VLA-4 inh	Exocytosis CP01
CN(C)C(=O)c1ccc(NC(=O)COC(=O)C2(c3ccccc3)CCCC2)cc1	76*	103	-6	22	-5
CCOc1ccc(NC(=O)CN(C)C(=O)c2cc(S(=O)(=O)N3CCCCC3)ccc2Cl)cc1OCC	3	90	-6	3	x
Cc1cc(O)c(-c2cc(O)c(C)cc2O)cc1O	102*	102	-3	26	23
Nc1[nH]c(C(=O)c2ccccc2)c(-c2ccc3c(c2)OCO3)c1C(=O)NCCc1c[nH]c2ccccc12	x	x	-6	x	x
COc1ccc2nc(N(CCN(C)C)C(=O)c3ccc4ncsc4c3)sc2c1	75*	99	-14	x	-13
Nn1c(SCC(=O)N2CCCC2)nnc1C1CCCCC1	-6	79	8	x	x
CC(C)(C)c1cc(CP(=O)(c2ccccc2)c2ccccc2)cc(C(C)(C)C)c1O	57*	98	-3	7	-12
CCC(C(=O)n1cccc1C#N)c1ccccc1C (stereo not given)	70*	100	-5	0	-5
CCOC(=O)N1CCN(S(=O)(=O)c2ccc(C(=O)Nc3nc4ccc(F)cc4s3)cc2)CC1	3	95	-7	9	x
COc1ccccc1NC(=O)c1cc(S(=O)(=O)N2CCc3ccccc32)ccc1F	74*	99	-5	-6	-12
CC(=O)CCc1oc2c([N+](=O)[O-])cccc2c1-c1ccc(C)o1	72*	105	0	-20	-5
CC1=C(C)CS(=O)N(S(=O)(=O)c2ccc(Cl)cc2)C1 (stereo not given)	64*	103	-7	12	94*
Oc1ccccc1Nc1nc(NCc2ccccc2)c2ccccc2n1	68*	102	-1	11	66*
COC(=O)C1=C(C)N(CCCC(=O)O)C(=O)NC1c1ccc2c(c1)OCO2 (stereo not given)	79*	86	-11	3	-3
COc1ccc(CCNC(=O)c2c(C)nc3ccccn23)cc1	-1	98	2	17	x
C[C@@H]1ON(C)[C@H]2C[C@H]3c4cc(N5CCCCC5)ccc4CCN3C[C@@H]12	x	x	-4	x	x
COc1cc2[nH]c3c(=O)n(CCN4CCCCC4)cnc3c2cc1OC	2	99	x	2	x
CCOc1ccccc1Nc1cc(C)nc2ccc(C)cc12	81*	96	-20	4	-7
Nc1[nH]c(C(=O)c2ccc(Br)cc2)c(-c2cccc3ccccc23)c1C(=O)NCCc1c[nH]c2ccccc12	x	x	-19	x	x
COc1ccc(NC(=O)c2cc(-c3ccc(C)o3)nc3ccccc23)c(OC)c1	11	94	-13	-5	x
O=C(c1cc(S(=O)(=O)N2CCOCC2)c(Cl)cc1Cl)N1CCN(S(=O)(=O)c2cccc(F)c2)CC1	56*	96	-5	17	-5
COC(=O)C1=C(C)N(C)C(=NCc2ccc3c(c2)OCO3)NC1c1ccccc1 (stereo not given)	x	x	-4	x	x
Cc1csc(C(=O)O)c1-n1cccc1	-1	100	-5	0	x
O=P(Cc1ccccc1)(c1ccccc1)c1ccccc1	1	101	-7	-6	x
Cc1cc(N2CCN(c3ncccn3)CC2)nc2c(C)cccc12	72*	101	-4	3	-14
